Compounds with a hit are over-represented: about 13% of the library has one in this group of screens.
USP30 block = inhibitors of human USP30 deubiquitinase; Q70CQ3; purified USP30, Ub-rhodamine cleavage fluorescence; inhibition, % at 25 µM; actives 5.3% (n = 47,000); AID 1645860
Target sequence (Q70CQ3 whole entry, looked up): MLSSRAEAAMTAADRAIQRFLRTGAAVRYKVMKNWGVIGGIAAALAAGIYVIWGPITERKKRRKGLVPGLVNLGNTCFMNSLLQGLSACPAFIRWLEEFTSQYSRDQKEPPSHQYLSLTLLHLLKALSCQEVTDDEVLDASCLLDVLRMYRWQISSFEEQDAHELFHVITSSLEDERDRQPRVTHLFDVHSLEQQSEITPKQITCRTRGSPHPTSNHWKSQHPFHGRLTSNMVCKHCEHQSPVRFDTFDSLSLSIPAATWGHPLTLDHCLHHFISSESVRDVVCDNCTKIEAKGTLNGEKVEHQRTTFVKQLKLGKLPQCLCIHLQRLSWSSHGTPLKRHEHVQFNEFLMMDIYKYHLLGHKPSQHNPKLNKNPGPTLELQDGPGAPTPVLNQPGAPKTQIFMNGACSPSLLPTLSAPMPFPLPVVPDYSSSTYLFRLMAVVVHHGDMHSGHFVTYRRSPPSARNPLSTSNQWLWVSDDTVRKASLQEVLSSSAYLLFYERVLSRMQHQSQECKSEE
USP28 block = human USP28 deubiquitinase inhibition. Q96RU2. purified USP28, Ub-rhodamine cleavage fluorescence, 30 min. inhibition, % at 25 µM. actives 3% (n = 47,000). AID 1645857
USP17 block = human USP17-like deubiquitinase inhibition; A8MUK1; purified USP17, Ub-rhodamine cleavage fluorescence, 3 h; inhibition, % at 50 µM; actives 6.5% (n = 47,000); AID 1645855
USP8 inh = blocks human USP8 ubiquitin-rhodamine cleavage | AID 1645853 | P40818 | inhibition, % at 20 µM | actives 4.2% (n = 47,000) | purified USP8, Ub-rhodamine cleavage fluorescence, 30 min
Active calls of the source: *; / = no result shown. Cut-off read from the data, not from the text of the source: active = inhibition above about 30%; inactive = the rest.

SMILES	USP30 block	USP28 block	USP17 block	USP8 inh
Brc1ccccc1Cc1nc(-c2ccn3cnnc3c2)no1	-158	2	-5	-38
CCC(C)C1C(=O)N2NCCCC2C(=O)N2NCCCC2C(=O)N(C)C(Cc2ccccc2)C(=O)N2CCCC2C(=O)NC(Cc2ccccc2)C(=O)N1O (stereo unspecified)	26	17	6	0
CC(C)(NC(=O)C1CCCC1)c1nc2c(c(C(N)=O)n1)OCCO2	-4	0	/	8
CCOC(=O)c1c2ccc(OCC(=O)NCc3ccco3)cc2n2ccccc12	-185	-29	20	63*
CNC(=O)N1CCCC1c1nnc(C(=O)Nc2ccc(F)c(F)c2)s1 (stereo unspecified)	-20	0	-29	-149
CCCCC/C=C/C(O)C(O)/C=C/c1ccc(Cl)c(O)c1CO (stereo unspecified)	-64	6	31*	-78
O=C(O)CC1C(=O)Nc2c(O)cccc21 (stereo unspecified)	11	0	-4	1
c1ccc(-c2cc3nc(NCc4ccncc4)ccn3n2)cc1	4	1	-16	-34
CCOc1ccccc1NC(=O)C(=O)c1cn(CC(=O)N2CCCCC2)c2ccccc12	40*	0	7	-8
O=C1CCCC2=C1C(c1ccc(Cl)cc1)n1c(nc3ccccc31)N2 (stereo unspecified)	37*	18	21	13
O=C(Nc1nccnc1C(=O)NCc1ccccn1)c1ccccc1	-30	-12	-4	38*
O=C(NCCN1CCOCC1)c1ccc(-n2cccn2)c(C#Cc2cccnc2)c1	5	-5	-7	-55
CCN1C[C@H]2CCN(Cc3cccnc3)CC[C@H]2S1(=O)=O	-60	-21	-13	-16
Cc1cc(C)n2nc(NCc3cccc(Cl)c3)nc2n1	10	32*	0	15
CC1CCCCN1c1nc(F)c2c(c1F)S(=O)(=O)CCN2Cc1cccnc1 (stereo unspecified)	-36	-10	35*	70*
CN(C)c1ccc(CNc2nn3c(-c4cccnc4)cnc3s2)cc1	91*	67*	63*	24
O=C(Nc1nnc2ccccn12)c1ccc2c(c1)OCO2	-18	13	-19	-143
O=C(NCCc1nc(-c2ccc3c(c2)OCO3)n[nH]1)c1cccc(Br)c1	11	13	38*	10
COC(=O)C(NC(=O)c1cccc(NC=O)c1O)C(C)O (stereo unspecified)	-6	-15	-28	-120
CCn1cc(S(=O)(=O)N2CCCn3nc(-c4cccnc4)cc3C2)cn1	-3	-5	0	0
O=C(NCc1ccccc1)c1cc2occc2c(Nc2ccc(F)cc2)n1	-17	-7	1	-11
Cc1ccc(CNC(=O)c2nc(-c3ccncc3)no2)cc1	-5	-7	0	12
CC1(C(=O)NC2CCCCCC2)Cc2ccccc2C(=O)N1CCN1CCOCC1 (stereo unspecified)	35*	11	19	22
Cc1nnc2ccc(-c3noc(Cc4cccc(F)c4)n3)cn12	-2	10	/	-5
O=C(CCCCn1c(=O)c2ccccc2n(CC(=O)Nc2ccc(F)cc2)c1=O)NCCc1ccccc1	26	9	47*	19
SMILES	USP30 block	USP28 block	USP17 block	USP8 inh
Cc1ccc(N2CC(C(=O)Nc3cccc(-c4noc(C)n4)c3)CC2=O)cc1 (stereo unspecified)	5	-2	11	40*
O=C(COc1ccc(Cl)cc1Cl)NCCCc1ccccc1	32*	16	5	-137
CCOc1ccccc1NC(=O)Cn1ccn2nc(-c3ccc(OC)cc3)cc2c1=O	43*	6	50*	4
O=C(CSc1n[nH]c2nc3ccccc3n12)Nc1ccc2[nH]c(=O)[nH]c2c1	-22	-4	-3	70*
COC(=O)CC[C@H]1CNC(=O)[C@@H]2[C@@H](CCN2Cc2ccccn2)N1C	-58	-5	-88	-11
COc1cccc(-n2ccc(=O)c(-c3nc(-c4ccccc4Cl)no3)n2)c1	66*	41*	/	68*
COc1ccc(CC(=O)Nc2ccc(C)c(S(=O)(=O)Nc3ccccc3OC)c2)cc1	4	0	1	0
N#Cc1cc2c(nc1SCC(=O)Nc1ccc(F)cc1)CCCC2=O	-26	0	2	-42
COc1cc(C2=NO[C@]3(C(=O)Nc4ccccc43)[C@H]2C(=O)c2ccccc2)ccc1OCC#N	-6	6	20	0
Cc1ccc(-n2nnnc2SCC(=O)N(C)c2ccccc2)c(C)c1	7	2	7	-231
CC1(C)Oc2ccccc2[C@H]2OCC3(CCN(C(=O)CCCn4cccn4)CC3)C[C@@H]21	-5	-7	-1	-6
COc1ccc(CCNC(=O)c2ccc(CSc3nc4ccncc4[nH]3)cc2)cc1OC	-9	34*	-17	1
Cc1nc2ccccc2c(=O)n1-c1ccc(F)c(NC(=O)c2ccccc2)c1	0	-6	-10	2
COCc1cc(=O)n(Cc2cccc(OC)c2)c(N2CCCC2)n1	1	6	-9	5
Cc1ccc(C(C(=O)NC2CCCC2)N(Cc2ccccc2Cl)C(=O)c2ccco2)cc1 (stereo unspecified)	21	3	-14	-179
Cn1c(O)c(C2=Nc3ccccc3SC(c3cccc(O)c3)C2)c(=O)[nH]c1=O (stereo unspecified)	-27	15	39*	11
Cc1cccc(C(=O)NCCc2nc3ccccc3n2Cc2ccccc2F)c1	-5	2	17	0
NS(=O)(=O)c1ccc(CCNC(=O)c2ccc(S(=O)(=O)Nc3ccccc3F)cc2)cc1	0	1	-1	4
COc1ccc(C)cc1NC(=O)NCCc1cn(C)c2ncccc12	5	16	2	10
CCc1ccc(Nc2cc(C(=O)NCCCOC(C)C)c3ccccc3n2)cc1	-34	5	69*	2
COc1cccc(NC(=O)c2cc(-c3ccccc3)n[nH]2)c1	-9	23	13	-16
CCOc1ccc(NC(=O)Cn2c(=O)n(CC(=O)NCc3ccc(C)cc3)c(=O)c3sccc32)cc1	70*	15	/	30
COc1cc(C(=O)N2CCC3(CC2)CC(=O)c2ccccc2O3)cc(OC)c1OC	-8	0	-1	0
COc1ccc(N2CCn3c(SCC(=O)Nc4cccc(C(F)(F)F)c4)nnc32)cc1	6	-7	-7	-15
Cc1cc(C)cc(NC(=O)CSc2ccc(-c3ccncc3)nn2)c1	55*	19	-5	5
CN(Cc1ccc2c(c1)OCO2)C(=O)c1nc(-c2ccccc2)n(-c2ccccc2)n1	15	28	20	-49
Cc1ccc(C)c(N(CC(=O)Nc2ccc3c(c2)OCCO3)S(=O)(=O)c2ccccc2)c1	30*	20	10	-85
CC[C@H](C)[C@H](NC(=O)[C@H]([C@@H](C)CC)N(C)C(C)=O)C(=O)N[C@H](C(=O)N[C@@H](CC(C)C)C(=O)C1(C)CO1)[C@@H](C)O (stereo partly specified)	22	43*	43*	57*
